Assay results published in PubChem BioAssay (NCI).
About 79,000 compounds went through this panel and 15% of them were active in at least one assay; those are over-represented in the sample as a whole. A number with no mark means an inactive call. Calls of active or inactive are those of the source. No stated cut-off is given here; in the data, active means growth inhibition above about 70%; inactive means the rest.

Assays:
[1] = NCI Yeast Anticancer Drug Screen. Data for the rad50 strain (AID 155);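 further: 0% = growth of vehicle-only cultures of the same strain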; conditions: S. cerevisiae rad50 strain growth inhibition; at 50.0 µM; active compounds read high
Outline: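 Vehicle-treated cultures provide the reference for the growth inhibition reported for compound-exposed, repair-deficient yeast.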

[2] = NCI Yeast Anticancer Drug Screen. Data for the mec2-1 strain (AID 157); conditions: S. cerevisiae mec2-1 strain, at 50.0 µM, active compounds read high
Outline: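 Growth inhibition is read against vehicle-treated controls after compound exposure of the mec2-1 yeast strain, which is defective in DNA damage repair or cell cycle control.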

[3] = NCI Yeast Anticancer Drug Screen. Data for the sgs1 mgt1 strain (AID 161);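 further: 0% = growth of cultures given vehicle only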; conditions: S. cerevisiae sgs1 mgt1 strain, at 50.0 µM, active compounds read high
Outline: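 This yeast growth screen uses a strain with defined DNA-repair lesions; compound-treated growth is compared with vehicle-treated growth.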

[4] = NCI Yeast Anticancer Drug Screen. Data for the cln2 rad14 strain (AID 165);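 further: 0% = growth equal to vehicle treated cultures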; conditions: S. cerevisiae cln2 rad14 strain, at 50.0 µM, active compounds read high
Outline: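 Growth inhibition, relative to vehicle-treated controls, is the read-out. The test organism is a yeast strain with defined genetic alterations, cln2 rad14.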

[5] = NCI Yeast Anticancer Drug Screen. Data for the bub3 strain (AID 167); conditions: S. cerevisiae bub3 mutant strain, at 50.0 µM, active compounds read high
Outline: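 Mutant yeast screening strain plus compound; vehicle-treated cultures serve as the 0% inhibition reference.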

[6] = NCI Yeast Anticancer Drug Screen. Data for the mlh1 rad18 strain (AID 175); conditions: S. cerevisiae mlh1 rad18 strain growth inhibition; at 50.0 µM; active compounds read high
Outline: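 Cells of a genetically altered yeast strain, deficient in DNA damage repair, were treated with compound. Their growth was then compared with that of vehicle-treated cultures to give inhibition.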

SMILES	growth inhibition [1]	growth inhibition [2]	growth inhibition [3]	growth inhibition [4]	growth inhibition [5]	growth inhibition [6]
Cc1ccc(Oc2cc(C)ccc2P(=O)(O)O)cc1	6.5%	1.4%	22.2%	26.1%	-23.7%	23.1%
O=C(O)CCCC1=C2CCC(=O)C=C2CCC1	-15.8%	-24.6%	-10.3%	0.2%	-20.6%	-10.1%
NCCNc1ncnc2ccccc12	-13.1%	16.1%	-1.75%	-11.6%	-1.35%	-5.2%
CCOC(=O)C(=CNC(=S)Nc1ccc(Cl)c(Cl)c1)C(=O)OCC	53.5%	39.5%	59.7%	45.6%	39%	67.5%
O=C1C=C(Nc2ccccc2C(=O)CC(=O)C(=O)Nc2ccc(Cl)c(Cl)c2)c2ccccc2C1=O	-14.1%	5.7%	3.2%	-30.9%	-24.2%	-7.15%
O=C(C#Cc1ccccc1)[O][Sn]([c]1ccccc1)([c]1ccccc1)[c]1ccccc1	99% (active)	99.2% (active)	99.4% (active)	99.2% (active)	99.1% (active)	99.2% (active)
COc1ccc(NC(=O)C2C(=O)N(c3ccc(OC)cc3)C(=O)/C2=N\NC(N)=O)cc1 (stereo not given)	-8.9%	-24.9%	-48%	11.1%	-9.6%	-18.2%
CC1(O)C(O)C(O)C1(O)CO (stereo not given) (tested in a mixture with another compound)	6.55%	-3.35%	9.9%	-1.85%	-2.4%	-4.9%
Nc1nc(Cl)cc(Oc2ccc(Cl)cc2)n1	9.65%	-17.6%	22.6%	2.5%	17%	-30.6%
O=c1c(-c2ccccc2)nc2ccccc2n1CC1CCCN2CCCC[C@H]12 (stereo not given in full)	3.9%	-10%	18.3%	-38.9%	22.7%	19.4%
COC(=O)c1cnccn1	-3.3%	-1.35%	-3.85%	-27.4%	0.75%	-6.3%
CCC[CH2][Sn]([C]#[C][Sn]([CH2]CCC)([CH2]CCC)[CH2]CCC)([CH2]CCC)[CH2]CCC	99.6% (active)	98.8% (active)	99.5% (active)	99.2% (active)	99.3% (active)	99.4% (active)
O=C(Cc1ccc(Cl)cc1)c1ccccc1Cl	2.8%	2.75%	-1%	1.7%	-5.65%	4.4%
CC(C)(C)OC(=O)C(C1NC(C(=O)O)C(C)(C)S1)N1C(=O)c2ccccc2C1=O (stereo not given)	-29.8%	-43%	-53.7%	-42.1%	-56.4%	-17.4%
O=c1ccc2ccc(OP(=O)(O)O)cc2o1	-12.4%	-15.1%	11.4%	14.1%	-34.7%	19.6%
NC(=O)N/N=C(/Cl)C(=O)NNC(N)=O	-4.4%	6.25%	-10.5%	-81.2%	-0.95%	-27.1%
CC(C)CCCC(C)[C@H]1CC[C@H]2[C@@H]3CC[C@H]4C[C@@H](CCC=C(c5cc(Cl)c(O)c(C(=O)OC(C)C)c5)c5cc(Cl)c(O)c(C(=O)OC(C)C)c5)CC[C@]4(C)[C@H]3CC[C@]12C (stereo not given in full)	17.7%	9.05%	23.1%	18.7%	11.5%	-32.5%
CCCCN(CCCC)C(=N)c1cccc(OC)c1	-7.9%	-13.4%	-7.35%	-15.3%	2.75%	-17.9%

SMILES	growth inhibition [1]	growth inhibition [2]	growth inhibition [3]	growth inhibition [4]	growth inhibition [5]	growth inhibition [6]
COC1(OC)N=C(N)C2(C#N)C(C)CC(=O)N(N(C)C)C12C#N (stereo not given)	7.15%	6.1%	-27.4%	-2.7%	-37.4%	-34.9%
COc1ccc(Cc2cc(OC)c(OC)c(OC)c2)cc1O	2.2%	11.4%	-16.4%	-22.1%	19.9%	-21.2%
CN/N=C(\C(=O)Nc1ccc(C)c(C)c1)C(C(=O)OC)c1nc2ccc([N+](=O)[O-])cc2[nH]c1=O (stereo not given)	-42.9%	2.7%	-19.1%	19.3%	-1.25%	-18.2%
c1cncc(-c2c3ccccc3cc3ccccc23)c1	22.3%	-16%	2.8%	-8.5%	4.8%	5.1%
CC1=C(C(=O)Nc2ccc([N+](=O)[O-])cc2)C(c2ccco2)C(C(=O)Nc2ccc([N+](=O)[O-])cc2)=C(C)N1	30.2%	35.5%	34.4%	38.2%	43.5%	14.9%
C=CC1CNCCC1CCC(=O)c1ccnc2ccc(OC)cc12 (stereo not given)	7.75%	-9.6%	-1.2%	5.85%	1.15%	4.4%
O=C(CN(Cc1ccccc1)Cc1ccccc1)NC(=O)c1ccccc1	4.5%	-7.9%	8.45%	-36.4%	9.55%	-10.4%
CC(=O)N1N=C(c2ccc(OCC(O)CN3CCN(CC(O)COc4ccc(C5=NN(C(C)=O)C(c6ccccc6)C5)cc4)CC3)cc2)CC1c1ccccc1 (stereo not given)	-30.6%	-25.9%	-8.85%	-30.4%	-25.9%	-3.8%
CCOC(=O)COc1ccc(C)c2c1C(=O)CC2	-11.2%	-12.9%	-13.2%	-25.9%	-19.1%	-9.9%
O=C(Nc1cccc(O)c1)c1ccc([N+](=O)[O-])cc1	1.5%	18.6%	14.4%	-15.3%	19.7%	23.4%
O=C1c2ccccc2C(=O)N1OCCCCON1C(=O)c2ccccc2C1=O	10.8%	-0.2%	-19.9%	15.1%	1%	-2.4%
NC(=O)c1ccccc1NC(=O)C(=O)C(C(=O)c1ccc2ccccc2c1)C1OC(=O)c2ccccc21 (stereo not given)	0.7%	-2.15%	10.6%	-44.6%	15.4%	9.15%
Nc1nc(Cc2ccccc2)c(-c2ccccc2)c(-c2nc(N)nc(Cc3ccccc3)c2-c2ccccc2)n1	-9.6%	14.4%	-26.4%	-5.15%	-5.2%	7.85%
CN(C)S(=O)(=O)C=C(c1ccccc1)c1ccccc1	1.25%	4.1%	17.4%	-5.1%	15.3%	-0.2%
O=c1c2c(oc(=Nc3ccccc3)n1-c1ccccc1)CC1(CCCCC1)C2	5.45%	1.75%	-0.1%	-15.2%	-10.9%	-4.2%
CC1CCCCN1Cc1ccccc1COC(=O)c1cccc(Br)c1 (stereo not given)	32.5%	-1.65%	43.3%	-16.9%	16.1%	2.4%
COC1(C2COc3cc(OCc4ccccc4)ccc3C2=O)C=C2OCOC2=CC1=O (stereo not given)	-16.6%	-18%	-6.6%	-33%	9.45%	-4.75%
